FLuc inh: inhibitors of firefly (Photinus pyralis) luciferase. P08659. purified P. pyralis luciferase, luminescence, biochemical. Potency, µM (highest dose often 115 µM), actives largely listed as inhibitors. 2.5% of 76,000 active. AID 1347043; also: nearly all actives have a fitted effect of over 65% in size
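Biochemical qHTS: compound (6-point titration) added to 10uM D-luciferin plus 10uM ATP in Tris acetate pH 7.5 buffer with Mg, Tween-20 and BSA, then purified enzyme at 10nM; light output imaged.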
NPR1 antag: antagonists of human natriuretic peptide receptor Npr1. P16066. HEK293 hNpr1 GloSensor cGMP, ANP-stimulated luminescence. Potency, µM (highest dose often 46.3 µM), without a hit: at the top dose activity change, negative = inhibition, usual class: inhibitors. 1.6% of 76,000 active. AID 1347048; calls by dose curve; also: nearly all actives have a fitted effect of over 60% in size
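HEK293 cells stably expressing human Npr1 and cGMP GloSensor pGS-40F, loaded 2 h with 2% GloSensor reagent, given compound 30 min at room temperature. Luminescence read before and 20 min after 0.1 nM hNppA.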
SNCA viab count: counter-screen for SNCA expression inhibitors: cell viability | Potency, µM (top dose mostly 57.1 µM), without a hit: at the top dose activity change, negative = cytotoxicity, hits mostly cytotoxic | 0.12% of 150,000 active | AID 1671193 | HEK-293-SNCA-luc viability, GF-AFC fluorescence, 24 h;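 also: 0% = DMSO-treated cells and -100% = medium-only wells without cells; nearly all actives have a fitted effect of over 30% in size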
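Cytotoxicity counterscreen: after 24 h compound treatment of genome-edited SNCA-luciferase HEK-293 cells, live-cell protease substrate GF-AFC read by fluorescence after 30 min; activity scaled between DMSO (0%) and medium-only (-100%), curves Hill-fitted.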
3T3 cytotox: NIH 3T3 cell cytotoxicity; Potency, µM (series often up to 96.7 µM), for inactives: at the top dose activity change, negative = cytotoxicity, most hits filed as inhibitors; 4.3% of 94,000 active; NIH 3T3 viability, CellTiter-Glo ATP luminescence, 48-72 h; also: nearly all actives have a fitted effect of over 55% in size
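Cytotoxicity is measured as loss of cellular ATP: NIH 3T3 cells (400/well) are exposed to compound for 48 or 72 hr at 37 °C, then CellTiter-Glo luminescence is imaged after 10 min at room temperature.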
SNCA expr inh: inhibitors of alpha-synuclein (SNCA) gene expression; HEK-293 SNCA-luciferase knock-in, luminescence, 24 h; Potency, µM (highest dose often 57.2 µM), inactives show at the top dose activity change, negative = inhibition, usual class: inhibitors; 0.17% of 140,000 active; AID 1671194;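 also: plate controls were DMSO cells for no effect and cell-free wells for full effect; nearly all actives have a fitted effect of over 45% in size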
HEK cytotox: cytotoxic compounds in HEK 293 cells. HEK 293 viability, ATP luminescence (CellTiter-Glo), 48-72 h. Potency, µM (doses to about 115 µM), for inactives: at the highest dose activity change, negative = cytotoxicity, actives largely listed as inhibitors. 6.6% of 94,000 active. AID 1345083; also: nearly all actives have a fitted effect of over 60% in size
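Luminescence from cellular ATP, measured with CellTiter-Glo, indicates HEK 293 viability. Cells plated at 250 cells/well are treated with compound for 48 or 72 hr at 37 degree Celsius before reagent addition.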
Starred values were filed as active, the others as inactive; i = inactive; u = inconclusive; x = no result shown; ! = a repeat was not active; [ ] = dose if it differs, or a comment. Most compounds without a hit are left out; they make up all but 7.4% or so of the library. Unless noted, calls follow the shape of the dose curve; as a rule, active = well fitted curve in the direction sought with a large enough effect; inconclusive = small, poorly fitted or top-dose-only effect, or another doubt; inactive = no such curve, though single readings can be large; an effect the other way counts as inactive or inconclusive. Unless noted, % is scaled to controls: 0 for no effect and ±100 for the full control effect; potency is read from the fitted curve at half-maximal effect.

SMILES | FLuc inh | NPR1 antag | SNCA viab count | 3T3 cytotox | SNCA expr inh | HEK cytotox
F[C@@H]1CN(C2CCOCC2)C[C@@H]1OCc1nc2ccccc2o1 | i | -8%[70.6 µM] | -1%[87.6 µM] | -14%[138 µM] | 36%[87.6 µM] | -24%[172 µM]
CO[C@H]1C(=O)N(C(C)C)[C@H]1C1CCN(S(=O)(=O)c2cccc3nsnc23)CC1 | x | x | 7% | -27% | 7% | -28%
CNC(=O)CCn1ncc2cc(OCc3ccccc3-c3ccc(F)cc3)ccc21 | u | -10%[70.6 µM] | -19%[87.6 µM] | u | -9%[87.6 µM] | 71µM*
CCNC(=O)NC1=N[C@@]23CO[C@H](c4ccccc4)C[C@@H]2CC(=O)[C@H]3S1 | x | x | x | -42% | x | u
CN(C)c1cccc(C(=O)NC2CCN(c3cnn(C)c(=O)c3)CC2)c1 | 25µM* | 3% | 4% | -6% | 218% | i
COC1C(=O)N(c2cccc(F)c2)C12CCN(C(=O)Cc1cccc(F)c1)CC2 (stereo not given) | x | x | 9% | -28% | 5% | u
O=C(NCCNC(=O)c1ccccc1F)c1ccc(-c2cncnc2)cc1 | x | x | x | -19% | x | -23%
COc1ccc(C(=O)N[C@@H]2CN(Cc3ccccc3)C[C@H]2CN(C)C)cn1 | x | x | -10% | 32µM* | u | u
Cc1noc(C)c1-c1cc2cc(CN(C)C)oc2c(NCCc2ccccc2)n1 | i | -4%[70.6 µM] | -19%[87.6 µM] | 45µM* | 0%[87.6 µM] | 56µM*
O=C(NC1CCN(c2cc(-c3ccc(F)cc3)[nH]n2)CC1)c1ccc(OC(F)(F)F)cc1 | i | -20% | -14% | 28µM* | -24% | 20µM*
Cc1cccc(C(=O)N2CCCCC2c2nc(C3CC3)n[nH]2)c1 (stereo not given) | x | x | -12% | -23% | -15% | -2%
COc1cccc(CNC(=O)Nc2ccc3c(c2)N(C)C(=O)c2ccccc2S3)c1 | x | x | -15% | x | -62% | x
O=C(Nc1ccc(F)cc1)c1cccn2nccc12 | u | -21%[70.6 µM] | 10%[87.6 µM] | -15%[138 µM] | 35%[87.6 µM] | i
O=C(NCCc1ccc(Cl)cc1)c1nc(-c2cccnc2)c2cnccn12 | i | -4% | 5% | u | u | u
Cc1ccc(-c2cc(C(=O)N3CCC(Cc4nncn4C(C)C)CC3)c3ccccc3n2)cc1C | 5.6µM* | -27% | -29% | u | u | 13µM*
COc1ccc(-c2cc(N3CCCC(NC(=O)c4ccc(N(C)C)cc4)C3)n[nH]2)cc1 (stereo not given) | 7.1µM* | -24% | -9% | u | 23% | 45µM*
O=C(Nc1cc(-c2ccccn2)nn1-c1ccccc1)c1ccc(Cl)cc1 | x | x | -3% | -15% | 8% | -11%
COc1ccc(F)cc1-c1ccc(CN2CCC(NC(=O)c3ccc(C(F)(F)F)cc3)C2)cc1 (stereo not given) | x | x | x | u | x | 20µM*
CCOc1cccc(CN2CC(Oc3ccc(-c4noc(COC)n4)cc3)C2)c1 | i | u | 10% | u | 4% | u
CC1CCCC(C)N1C(=O)c1ccc2oc(-c3ccnc(Cl)c3)nc2c1 (stereo not given) | x | x | 1%[12.5 µM] | -19% | 9% | -11%
COCC(=O)NC1CCN(C(=O)c2ccc(-c3ncccc3C#N)cc2)CC1 | x | x | 6%[12.5 µM] | -20% | -1% | -7%
O=c1c(-c2ccc(O)cc2)coc2cc(O)cc(O)c12 | x | x | -14% | x | 2.8µM*! | x
CCN1CCCC12Cc1ccccc1CN([S+](C)(=O)[O-])C2 (stereo not given) | x | x | -3% | -9% | 6% | -25%
Cc1nn2c(c1-c1cccnc1N1CCOCC1)N(C(=O)Cc1ccc(Cl)cc1)CCC2 | i | 1% | -5% | u | u | u
Cc1ccc(NC(=O)C2CCN(c3ccnc4ccnn34)CC2)cc1 | x | x | 8%[87.6 µM] | u | 56%[87.6 µM] | u
SMILES | FLuc inh | NPR1 antag | SNCA viab count | 3T3 cytotox | SNCA expr inh | HEK cytotox
O=C(Cc1cccc(Cl)c1)N1CCN(c2ccc3nnc(-c4ccccc4)n3n2)CC1 | x | x | x | u | x | 45µM*
COc1ccccc1-c1cc(Nc2ccc(N3CCOCC3)cc2)c2onc(C)c2n1 | i | 2%[70.6 µM] | -21%[87.6 µM] | u | 12%[87.6 µM] | 63µM*
CCC(CC)NC(=O)CCC1CCN(C(=O)c2ccccc2F)CC1 | i | 1% | -9% | 3% | 13% | 4%
O=C(NCC1CC1)c1cc2n(n1)CC(c1ccc(Cl)cc1)OC2 (stereo not given) | i | -7% | -3% | 40µM* | u | u
COC[C@H]1NC(=O)CC[C@H]1C(=O)NCc1cc(F)cc(F)c1 | x | x | 11% | -15% | 3% | -2%
CCCCn1c(=O)c(C(=O)N2CCN(C(=O)Cc3ccc(F)cc3)CC2)nc2cccnc21 | x | x | 6% | -13% | 10% | -7%
CN(C)c1nc2c(c(=O)[nH]1)CCN(Cc1ccc(Cl)cc1F)CC2 | i | 0% | -4% | u | 5% | u
CC1(c2ccccc2)N(Cc2ccc(O)cc2)C(=O)OC12CCN(C(=O)c1cnccn1)CC2 (stereo not given) | i | -8% | 9% | 32µM* | -15% | -5%
O=C(Nc1cccc(C(F)(F)F)c1)N[C@H]1CO[C@H]2[C@@H]1OC[C@@H]2n1nnnc1-c1ccc2c(c1)OCO2 | i | u | -12% | 32µM* | u | 40µM*
COc1cccc(-c2cc(C(=O)NC3CCC3)c3cnn(C)c3n2)c1 | x | x | x | u | x | 79µM*
COc1ccccc1Nc1ccnc(N2CCCC(C(=O)NCC3CC3)C2)n1 (stereo not given) | x | x | -6%[12.5 µM] | 35µM* | -13% | u
O=C(NC1CCCCC1)N1Cc2[nH]cnc2C[C@H]1c1nc(-c2ccc3ccccc3c2)no1 | 25µM* | 0% | 1% | 1% | 109% | -5%
N#Cc1ccc(CN2CCCCCNC(=O)[C@@H]3CCC[C@@H]32)cc1 | i | -9% | 0% | u | -13% | 79µM*
Cc1cccc(-c2cccc(CN3CCC(N[S+](=O)([O-])c4cccc(C(F)(F)F)c4)CC3)c2)c1 | x | x | -28% | 11µM* | u | u
CC1=C[C@@H](CN)[C@H](C(C)C)C[C@H]1Cc1nc2ccc(C)cc2[nH]1 | i | -18%[70.6 µM] | -21%[87.6 µM] | 40µM* | 13%[87.6 µM] | 45µM*
Cc1nn(-c2ccccc2)c2c1C(C)N(C1CCCN(C(=O)c3ccccc3Cl)C1)C2=O (stereo not given) | x | x | x | u | x | 40µM*
Cc1cc(C)cc(-c2ccc(CN3CCCC(NC(=O)Cc4ccccn4)C3)cc2)c1 (stereo not given) | x | x | -8% | 35µM* | -10% | u
